Reference: PubChem BioAssay AID504692 (The Scripps Research Institute Molecular Screening Center, 2011)
Hit rate of the full screen: of about 340,000 compounds, about 2,000 (0.59%) were called active. The sample holds actives, similar compounds and a random draw of the others, so the mix is not that of the screen. Values without a mark were called inactive. Cut-off read from the data, not from the text of the source: active = activation mostly above about 9.5% (no sharp cut-off); inactive = mostly below about 7.6%.

biological target: 5-hydroxytryptamine receptor 5A (Homo sapiens) (UniProt P47898); assay: HTR5A agonists in luminescence cell assay, primary screen, counter-screen for OPRM1-OPRD1 heterodimer agonist project, full-deck HTS (AID 504692); settings: cell-based, at 9.3 µM, hits give high values;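 note: 0% = cells with vehicle only and 100% = reference agonist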
Sequence (P47898 whole entry, looked up): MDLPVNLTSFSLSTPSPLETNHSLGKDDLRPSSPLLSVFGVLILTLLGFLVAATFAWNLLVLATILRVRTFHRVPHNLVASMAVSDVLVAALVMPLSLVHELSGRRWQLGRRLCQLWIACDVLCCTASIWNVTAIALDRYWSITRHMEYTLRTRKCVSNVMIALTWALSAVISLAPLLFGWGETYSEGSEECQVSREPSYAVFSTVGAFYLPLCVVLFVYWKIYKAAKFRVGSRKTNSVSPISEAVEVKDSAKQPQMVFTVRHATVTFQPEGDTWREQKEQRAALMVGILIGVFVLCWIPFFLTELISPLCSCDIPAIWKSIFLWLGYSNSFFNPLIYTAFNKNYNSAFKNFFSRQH

Compound	activation
O=C(COC(=O)c1cc[n+]([O-])cc1)Nc1ccc(Cl)c(C(F)(F)F)c1	3.73%
COc1ccccc1S(=O)(=O)NCc1ccc(C(=O)N(C)Cc2ccc(F)cc2)cc1	16.9% (active)
COc1ccc(N2CCN(C(=O)Cn3cnc4sc(C)c(S(=O)(=O)N5CCOCC5)c4c3=O)CC2)cc1	-1.42%
CCNC(=S)N1CCC(c2nc3cc(C)c(C)cc3[nH]2)CC1	0.03%
Cc1cc(C(=O)NNS(=O)(=O)c2ccccc2C(F)(F)F)nn1C(C)(C)C	-2.85%
O=C(CC1Nc2ccccc2NC1=O)Nc1ccccc1 (stereo unspecified)	17% (active)
Cc1ccc2[nH]cc(CCCN3C(=O)c4ccccc4C3=O)c2c1	-1.1%
CCc1nnc(NC(=O)c2cc(S(=O)(=O)N3CCCCC3)ccc2C)s1	3.55%
Cc1ccc2c(C)c(C(=O)N3CCC(N4CCC(C(=O)NC5CC5)CC4)CC3)oc2c1	-4.49%
COc1ccc(CCn2ccc(O)c(Cc3ccc(Cl)cc3Cl)c2=O)cc1OC	-0.18%
COc1ccccc1C(=O)COC(=O)COc1ccc(C#N)cc1	-2.03%
Cc1ccc2nc(N(CCN(C)C)C(=O)C3=COCCO3)sc2c1	-2.68%
Cc1oc2c(F)c(F)c(F)c(F)c2c1S(=O)(=O)Nc1cccc(C(F)(F)F)c1	16.5% (active)
COc1ccc(-c2cc(=O)oc3cc(OCC(=O)N[C@@H](Cc4c[nH]c5ccccc45)C(=O)O)ccc23)cc1	-4.61%
CCc1ccc(C(=O)OCC(=O)Nc2cccc(S(=O)(=O)NC3=NCCCCC3)c2)cc1	7.2%
CCCCNC(=O)CSc1nc2n[nH]c(C)c2c(=N)n1-c1cccc(Cl)c1C	-2.98%
O=C(COc1ccccc1F)Nc1nc(-c2ccccn2)cs1	-1.27%
Cc1ccc(CN2CCN(Cc3ccc(OCCO)cc3)CC2CCO)o1 (stereo unspecified)	15% (active)
COc1ccc(-c2ocnc2C(=O)Nc2ccc3c(c2)CCC3)cc1	16.5% (active)
O=C(CN(c1ccccc1)S(=O)(=O)c1ccc(Cl)cc1)Nc1ccccc1C(=O)N1CCCC1	-0.02%
N#CCCN(C(=O)COC(=O)c1ccc2c(c1)OCCO2)c1ccccc1	5.45%
Cc1cccc(/C=N/NC(=O)CNc2cccc3ccccc23)n1	2.33%
Cc1cc(-c2ccc(C)c(S(=O)(=O)Nc3ccc(S(N)(=O)=O)cc3)c2)on1	1.19%
O=S(=O)(c1ccc(Sc2nnc3ccccn23)nc1)N1CCOCC1	2.94%
O=C(Nc1cccc(S(=O)(=O)N2CCCCC2)c1)c1cncc(Br)c1	0.4%
C#CCOCCOCCOCCNc1nc(N2CCN(C(=O)Cn3cc(CCO)nn3)CC2)nc(N2CCN(C(=O)Cn3cc(CCCN=C(N)N)nn3)CC2)n1	-2.92%
